Assay results reported in PubChem BioAssay.
The source made the active and inactive calls.

What was measured:
[1] = small molecules captured by biotinylated probe aFSTL3 – biochemical, small-molecule microarray, fluorescence 635/667, stem cell growth factor project, primary screen (AID 1064); details: higher = more signal;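 also: measures binding of the biotinylated anti-FSTL3 antibody to printed compounds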
[2] = binders from COS7 lysate, DM2A8 probe, primary screen, torsin A project, cell lysate, small-molecule microarray, fluorescence 635/667 (AID 1065); details: higher = more signal, COS7 lysate expressing mutant human TOR1A
[3] = small molecules captured by biotinylated probe aFGF2 – biochemical, small-molecule microarray, fluorescence 635/667, stem cell growth factor project, primary screen (AID 1067); details: higher = more signal;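 also: measures binding of biotinylated aFGF2 protein to printed compounds on slides; z-score merges feature fluorescence and signal-to-noise across triplicate slides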
[4] = small molecules captured by biotinylated probe aFGF10 – biochemical, small-molecule microarray, fluorescence 635/667, stem cell growth factor project, primary screen (AID 1071); details: higher = more signal;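 also: score merges 667 nm spot intensity and signal to noise from triplicate slides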
[5] = target: Neurogenic locus notch homolog protein 2 (Homo sapiens) (UniProt Q04721); assay: small molecules binding Notch2 protein – biochemical, small-molecule microarray, 635 nm fluorescence, stem cell growth factors, primary screen (AID 1073); details: higher = more signal
[6] = target: Pro-neuregulin-1, membrane-bound isoform (Homo sapiens) (UniProt Q02297); assay: small molecules binding neuregulin-1 protein – biochemical, small-molecule microarray, fluorescence 635/667, psychiatric disease protein project, primary screen (AID 1075); details: NRG1 binding, 635 nm fluorescence, higher = more signal;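 also: score combines 667 nm spot fluorescence with signal to noise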
[7] = tested on: Neuregulin-1 EGF-like domain; assay: small molecules binding NRG1 EGF domain – biochemical, small-molecule microarray, 635 nm fluorescence, primary screen (AID 1081); details: higher = more signal;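 also: binding of the protein to compounds printed on small-molecule microarray slides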
[8] = FRG1 expression reporter modulators in myotubes – cell-based, C2C12 myotubes, firefly/Renilla luciferase, luminescence, FRG1 inhibition for FSHD, primary screen (AID 1084); details: FRG1 promoter luciferase, higher = more signal, called active from +8 up or from −8 down
[9] = small molecules captured by biotinylated probe aFST – biochemical, small-molecule microarray, fluorescence 635/667, stem cell growth factor project, primary screen (AID 1086); details: higher = more signal;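 also: score merges 667 nm fluorescence with signal-to-noise of each printed compound spot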
[10] = binders of probe aHhip on microarray, primary screen, stem cell growth factor project, biochemical, small-molecule microarray, fluorescence 635/667 (AID 1087); details: higher = more signal;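 also: score merges spot fluorescence at 667nm with spot signal to noise ratio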
[11] = tested on: PRMT1 (protein arginine N-methyltransferase 1); assay: small molecules binding arginine methyltransferase PRMT1 – biochemical, small-molecule microarray, 635 nm fluorescence, primary screen (AID 1088); details: higher = more signal;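 also: binding of Prmt1 protein to compounds spotted on small-molecule microarray slides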
[12] = growth effects on S. cerevisiae YJM789 – YJM789 clinical isolate, OD600, 24 h, basal, primary screen (AID 1089); details: higher = more signal, called active from +8 up or from −8 down;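 also: growth of clinical yeast isolate S. cerevisiae YJM 789 seeded 1000 cells per well; test concentration not given here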
[13] = S. pombe growth modifiers, basal conditions – strain 972, OD600, 24 h, no modulator, primary screen (AID 1090);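 also: basal condition with compound alone and no growth modifier present; test concentration not given here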; details: S. pombe 972 growth, higher = more signal, called active from +8 up or from −8 down
[14] = budding yeast growth modifiers under rapamycin – strain BY4716, OD600, 96 h, primary screen (AID 1091); also: test concentration not given here; details: S. cerevisiae BY4716 + rapamycin, higher = more signal, called active from +8 up or from −8 down
[15] = target: Torsin-1A-interacting protein 2 (Homo sapiens) (UniProt Q8NFQ8); assay: small molecules binding lysate-expressed LULL1 – cell lysate, human LULL1 lysate, 635/667 nm fluorescence, primary screen (AID 1092); details: small-molecule microarray, hLULL1 lysate binding, 635 nm fluorescence; higher = more signal;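 also: probe is lysate of COS7 cells overexpressing human LULL1; score merges per-feature 667 nm fluorescence with signal-to-noise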
[16] = optical density change of DRC41 E. coli – strain DRC41, OD650, 24 h, E. coli filamentation project, primary screen (AID 1093);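 also: MC1000 strain lacking acrAB efflux and sulA so SOS filamentation is blocked; test concentration not given here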; details: E. coli DRC41 growth, higher = more signal, called active from +8 up or from −8 down
[17] = probe aLefty2 binding to arrayed compounds – biochemical, biotinylated probe, 635/667 nm fluorescence, primary screen (AID 1094); details: small-molecule microarray, higher = more signal;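 also: score merges spot fluorescence near 667 nm with spot signal-to-noise ratio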
[18] = tested on: Noggin (protein binding on small-molecule microarray); assay: small molecules binding Noggin protein – biochemical, 635/667 nm fluorescence, primary screen (AID 1095); details: 635 nm fluorescence, higher = more signal;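 also: score merges 667 nm feature fluorescence with signal to noise over triplicate slides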
[19] = target: Neurogenic locus notch homolog protein 3 (Homo sapiens) (UniProt Q9UM47); assay: small molecules binding NOTCH3 protein – biochemical, 635/667 nm fluorescence, primary screen (AID 1096); details: small-molecule microarray, 635 nm fluorescence, higher = more signal
[20] = probe aEGFR binding to arrayed compounds – biochemical, biotinylated probe, 635/667 nm fluorescence, primary screen (AID 1097); details: small-molecule microarray, higher = more signal;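 also: probe is a biotinylated anti-EGFR antibody binding compounds printed on slides; score combines fluorescence near 667 nm and signal to noise of each spot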

Chain of Neurogenic locus notch homolog protein 3 (Homo sapiens) (Q9UM47 whole entry, looked up): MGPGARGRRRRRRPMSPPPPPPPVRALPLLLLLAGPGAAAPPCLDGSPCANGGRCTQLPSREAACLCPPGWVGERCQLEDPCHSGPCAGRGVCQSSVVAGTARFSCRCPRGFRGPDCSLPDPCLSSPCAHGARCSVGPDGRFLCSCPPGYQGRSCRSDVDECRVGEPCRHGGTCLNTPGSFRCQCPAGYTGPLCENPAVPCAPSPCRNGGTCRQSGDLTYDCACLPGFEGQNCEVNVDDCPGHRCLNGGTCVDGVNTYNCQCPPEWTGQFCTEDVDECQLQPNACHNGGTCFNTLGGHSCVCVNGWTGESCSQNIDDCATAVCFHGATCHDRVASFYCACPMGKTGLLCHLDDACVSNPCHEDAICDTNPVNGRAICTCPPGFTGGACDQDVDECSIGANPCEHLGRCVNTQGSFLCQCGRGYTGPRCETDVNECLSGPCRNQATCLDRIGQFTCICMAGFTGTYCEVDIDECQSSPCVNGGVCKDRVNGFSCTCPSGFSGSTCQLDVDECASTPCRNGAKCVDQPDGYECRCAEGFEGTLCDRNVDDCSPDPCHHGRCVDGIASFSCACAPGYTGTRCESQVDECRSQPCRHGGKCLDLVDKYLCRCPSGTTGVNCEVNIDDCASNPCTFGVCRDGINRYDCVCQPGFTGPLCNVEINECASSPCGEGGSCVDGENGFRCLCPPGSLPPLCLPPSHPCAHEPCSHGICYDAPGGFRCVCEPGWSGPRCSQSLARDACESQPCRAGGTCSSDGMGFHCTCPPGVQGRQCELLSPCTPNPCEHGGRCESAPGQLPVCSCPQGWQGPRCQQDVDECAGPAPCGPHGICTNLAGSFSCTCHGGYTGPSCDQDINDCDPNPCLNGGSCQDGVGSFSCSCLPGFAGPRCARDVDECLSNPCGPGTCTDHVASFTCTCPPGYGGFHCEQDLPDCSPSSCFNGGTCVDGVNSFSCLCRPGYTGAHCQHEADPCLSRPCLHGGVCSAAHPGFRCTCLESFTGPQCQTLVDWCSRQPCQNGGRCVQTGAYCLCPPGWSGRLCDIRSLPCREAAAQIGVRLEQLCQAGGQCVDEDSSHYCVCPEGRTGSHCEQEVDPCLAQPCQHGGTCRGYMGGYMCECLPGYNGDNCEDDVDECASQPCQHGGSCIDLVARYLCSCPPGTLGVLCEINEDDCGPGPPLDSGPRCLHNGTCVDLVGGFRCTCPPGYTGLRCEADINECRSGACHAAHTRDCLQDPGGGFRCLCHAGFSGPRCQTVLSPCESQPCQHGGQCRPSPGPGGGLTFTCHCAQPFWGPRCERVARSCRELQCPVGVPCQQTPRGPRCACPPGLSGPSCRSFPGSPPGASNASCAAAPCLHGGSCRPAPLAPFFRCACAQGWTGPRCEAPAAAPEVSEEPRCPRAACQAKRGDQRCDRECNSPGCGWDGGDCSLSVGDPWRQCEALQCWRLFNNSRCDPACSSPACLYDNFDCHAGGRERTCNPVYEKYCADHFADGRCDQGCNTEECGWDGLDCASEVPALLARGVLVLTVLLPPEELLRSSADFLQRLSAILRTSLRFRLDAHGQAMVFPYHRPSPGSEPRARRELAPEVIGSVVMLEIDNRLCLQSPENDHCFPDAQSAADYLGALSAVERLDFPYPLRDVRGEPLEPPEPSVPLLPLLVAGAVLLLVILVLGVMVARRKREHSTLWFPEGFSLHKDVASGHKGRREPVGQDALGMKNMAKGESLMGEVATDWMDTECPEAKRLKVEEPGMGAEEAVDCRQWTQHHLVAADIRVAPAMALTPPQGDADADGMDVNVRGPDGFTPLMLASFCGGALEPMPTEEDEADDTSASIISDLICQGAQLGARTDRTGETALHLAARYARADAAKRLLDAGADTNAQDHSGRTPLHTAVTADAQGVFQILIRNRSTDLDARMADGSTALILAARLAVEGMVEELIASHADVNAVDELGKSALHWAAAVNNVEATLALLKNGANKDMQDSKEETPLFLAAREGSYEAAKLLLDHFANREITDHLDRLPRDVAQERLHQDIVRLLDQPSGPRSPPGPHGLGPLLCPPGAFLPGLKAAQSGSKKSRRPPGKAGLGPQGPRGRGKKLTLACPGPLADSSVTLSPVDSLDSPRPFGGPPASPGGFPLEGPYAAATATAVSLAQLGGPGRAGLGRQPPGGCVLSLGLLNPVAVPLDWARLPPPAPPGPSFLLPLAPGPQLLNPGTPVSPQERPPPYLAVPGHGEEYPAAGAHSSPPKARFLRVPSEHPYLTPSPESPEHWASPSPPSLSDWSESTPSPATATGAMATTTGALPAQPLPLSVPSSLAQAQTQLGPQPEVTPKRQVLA
Chain of Neurogenic locus notch homolog protein 2 (Homo sapiens) (Q04721 whole entry, looked up, canonical isoform): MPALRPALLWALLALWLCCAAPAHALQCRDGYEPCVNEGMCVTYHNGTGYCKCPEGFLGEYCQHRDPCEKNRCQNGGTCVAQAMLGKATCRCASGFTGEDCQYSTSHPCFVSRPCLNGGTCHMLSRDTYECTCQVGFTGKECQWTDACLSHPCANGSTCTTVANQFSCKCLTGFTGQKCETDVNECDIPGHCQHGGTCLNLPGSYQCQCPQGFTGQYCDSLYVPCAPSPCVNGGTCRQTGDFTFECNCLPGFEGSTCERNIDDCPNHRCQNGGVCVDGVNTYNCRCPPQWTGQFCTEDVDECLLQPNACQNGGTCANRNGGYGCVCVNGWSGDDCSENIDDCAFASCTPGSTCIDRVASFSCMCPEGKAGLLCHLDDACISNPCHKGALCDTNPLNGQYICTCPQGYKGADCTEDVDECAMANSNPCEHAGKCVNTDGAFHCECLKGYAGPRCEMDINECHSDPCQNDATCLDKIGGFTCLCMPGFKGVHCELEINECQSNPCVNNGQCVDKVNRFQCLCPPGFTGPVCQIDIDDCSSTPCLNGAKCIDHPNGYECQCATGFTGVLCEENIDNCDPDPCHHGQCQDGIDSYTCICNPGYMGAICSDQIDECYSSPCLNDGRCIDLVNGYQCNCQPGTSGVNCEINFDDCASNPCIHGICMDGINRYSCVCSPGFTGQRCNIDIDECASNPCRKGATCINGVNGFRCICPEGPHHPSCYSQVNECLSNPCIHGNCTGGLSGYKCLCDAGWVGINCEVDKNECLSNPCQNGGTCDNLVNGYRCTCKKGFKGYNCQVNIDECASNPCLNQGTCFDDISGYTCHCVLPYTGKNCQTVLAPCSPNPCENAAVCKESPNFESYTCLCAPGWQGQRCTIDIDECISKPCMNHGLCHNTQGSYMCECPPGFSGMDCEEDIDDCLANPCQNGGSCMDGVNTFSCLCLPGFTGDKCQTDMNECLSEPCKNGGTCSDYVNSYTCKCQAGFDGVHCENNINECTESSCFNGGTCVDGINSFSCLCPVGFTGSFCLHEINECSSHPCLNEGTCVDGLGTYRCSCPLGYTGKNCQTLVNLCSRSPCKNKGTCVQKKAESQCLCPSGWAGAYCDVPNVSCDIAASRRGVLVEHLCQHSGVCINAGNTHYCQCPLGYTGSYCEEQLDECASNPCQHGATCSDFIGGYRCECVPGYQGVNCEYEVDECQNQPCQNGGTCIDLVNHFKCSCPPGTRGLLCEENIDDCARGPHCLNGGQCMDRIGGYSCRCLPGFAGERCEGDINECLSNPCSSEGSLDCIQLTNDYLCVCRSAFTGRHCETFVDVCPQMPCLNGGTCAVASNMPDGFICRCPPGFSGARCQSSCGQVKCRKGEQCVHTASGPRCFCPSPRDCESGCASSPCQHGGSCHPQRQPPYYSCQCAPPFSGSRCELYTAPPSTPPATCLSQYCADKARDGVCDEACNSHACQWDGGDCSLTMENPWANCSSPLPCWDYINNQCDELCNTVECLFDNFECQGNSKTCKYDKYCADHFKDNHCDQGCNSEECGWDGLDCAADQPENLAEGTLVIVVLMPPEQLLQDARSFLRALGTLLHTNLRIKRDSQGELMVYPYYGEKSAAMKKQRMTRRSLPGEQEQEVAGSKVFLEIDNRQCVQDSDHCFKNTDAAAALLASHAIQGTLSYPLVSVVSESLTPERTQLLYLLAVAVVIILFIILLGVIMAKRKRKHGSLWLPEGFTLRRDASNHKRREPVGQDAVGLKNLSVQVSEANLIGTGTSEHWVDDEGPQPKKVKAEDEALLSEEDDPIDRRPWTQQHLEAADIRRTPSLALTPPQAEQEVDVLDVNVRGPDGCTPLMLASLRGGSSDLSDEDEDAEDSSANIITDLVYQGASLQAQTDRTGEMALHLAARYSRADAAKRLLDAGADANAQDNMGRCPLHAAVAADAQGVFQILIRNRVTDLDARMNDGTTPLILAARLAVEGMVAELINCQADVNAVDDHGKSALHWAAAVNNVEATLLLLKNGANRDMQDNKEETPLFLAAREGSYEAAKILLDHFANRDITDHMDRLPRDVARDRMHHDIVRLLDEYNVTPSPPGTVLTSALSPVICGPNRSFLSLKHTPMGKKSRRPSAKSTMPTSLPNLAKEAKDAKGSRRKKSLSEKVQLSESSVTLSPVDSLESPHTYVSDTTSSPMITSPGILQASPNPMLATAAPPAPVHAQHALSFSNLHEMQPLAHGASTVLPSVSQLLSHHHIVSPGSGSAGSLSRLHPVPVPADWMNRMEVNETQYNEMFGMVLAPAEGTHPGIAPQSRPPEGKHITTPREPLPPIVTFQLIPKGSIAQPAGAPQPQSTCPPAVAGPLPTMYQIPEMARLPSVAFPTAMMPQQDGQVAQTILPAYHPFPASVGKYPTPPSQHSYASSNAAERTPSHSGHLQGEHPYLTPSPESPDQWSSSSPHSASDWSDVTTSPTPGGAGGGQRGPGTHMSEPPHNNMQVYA

Row | Structure (SMILES) | composite z-score [1] | composite z-score [2] | composite z-score [3] | composite z-score [4] | composite z-score [5] | composite z-score [6] | composite z-score [7] | z-score [8] | composite z-score [9] | composite z-score [10] | composite z-score [11] | z-score [12] | z-score [13] | z-score [14] | composite z-score [15] | z-score [16] | composite z-score [17] | composite z-score [18] | composite z-score [19] | composite z-score [20]
1 | CO[C@@H]1COC(=O)[C@@H](C)NC(=O)CC=C[C@@H](C)[C@H](NS(=O)(=O)c2ccc(C)cc2)COC(=O)[C@H](C)NC(=O)CC=C[C@H]1C | -0.505 | 0.441 | -0.119 | 0.189 | -0.167 | -0.523 | 0.388 | 0.0404 (inactive) | -0.0334 | 0.168 | 1.36 | -0.263 (inactive) | -0.988 (inactive) | -0.331 (inactive) | 0.537 | 1.72 (inactive) | -0.319 | 0.879 | 0.225 | -0.0793
2 | CC(CCN1CCCc2nc(C)c(C)cc21)=NO[C@@H](C)c1cc(-c2c(C)cc(C)cc2C)no1 | -0.34 | -0.685 | -0.0069 | 0.338 | 0.121 | 0.732 | 0.8 | -0.682 (inactive) | 0.0731 | -0.166 | 0.684 | 0.0024 (inactive) | -2.18 (inactive) | -0.381 (inactive) | 1.33 | 1.74 (inactive) | -0.0512 | 0.308 | 0.635 | -0.0873
3 | CON=C[C@@H](C)[C@H](OCc1ccccc1)C(C)C | 0.797 | 0.0789 | -0.138 | -0.0499 | -0.12 | -0.575 | -0.502 | 0.538 (inactive) | -0.0062 | 0.0373 | -1.25 | 0.0195 (inactive) | -0.596 (inactive) | 0.772 (inactive) | -0.618 | -0.718 (inactive) | -0.149 | 0.314 | -0.154 | -0.158
4 | CC1O[C@H]2C3=C(C(=O)[C@@H]4O[C@@H]4[C@H]3O)[C@@H]1C1[C@@H](C)OC=C3[C@H](O)C4O[C@@H]4C(=NOCc4ccccc4)[C@]312 (stereo not given in full) | -0.379 | -0.488 | -0.166 | 0.0246 | 0.112 | -0.505 | -0.0339 | -1.15 (inactive) | -0.123 | -0.216 | -0.543 | 0.247 (inactive) | -0.602 (inactive) | 0.089 (inactive) | 0.578 | -0.42 (inactive) | -0.192 | 0.521 | -0.128 | -0.148
5 | CO[C@@H]1COC(=O)[C@H](CCSC)NC(=O)CC=C[C@@H](C)COC(=O)[C@H](C)NC(=O)CC=C[C@H]1C | -0.605 | 1.03 | -0.129 | 0.347 | 0.115 | -0.343 | 0.871 | -0.0159 (inactive) | 0.457 | 0.408 | 1.39 | 0.153 (inactive) | -0.266 (inactive) | 0.291 (inactive) | -0.0068 | 1.01 (inactive) | -0.247 | 0.783 | 0.989 | -0.201
6 | CC(CCN1CCCCc2nc(C)c(C)cc21)=NOC[C@@H](C)[C@H](OCc1ccccc1)C(C)C | -0.443 | -0.548 | -0.29 | -0.776 | -1.38 | -0.559 | -0.545 | -0.688 (inactive) | -2.12 | -0.0423 | -0.262 | -2.75 (inactive) | -5.66 (inactive) | -0.677 (inactive) | -0.569 | -1.42 (inactive) | -0.467 | -1.02 | -1.53 | -0.551
7 | CCOC(=O)[C@H](CC(C)C)NC(=O)CCC1CC(OC(=O)NCCc2ccc(F)cc2)CC2(CCCC(COC(=O)NCC(c3ccccc3)c3ccccc3)O2)O1 (stereo not given in full) | -0.65 | 0.149 | -0.136 | 0.433 | 0.787 | 0.221 | 1.12 | 2.36 (inactive) | 0.0026 | -0.236 | 1.41 | -0.297 (inactive) | 0.427 (inactive) | -1.3 (inactive) | 2.59 | -0.198 (inactive) | -0.105 | 0.569 | 0.499 | -0.127
8 | C[C@@H]1NC(=O)[C@@H](C)COC(=O)[C@H](C)NC(=O)[C@@H](C)COC1=O | -0.537 | 0.472 | -0.121 | 0.489 | 0.51 | -0.292 | 1.14 | -3.49 (inactive) | 0.253 | 0.0623 | 0.455 | -0.335 (inactive) | -0.924 (inactive) | -1.94 (inactive) | 1.03 | -0.0698 (inactive) | -0.0186 | 0.79 | -0.0611 | 0.132
9 | CCOC(=O)[C@H](Cc1ccccc1)NC(=O)OC1CC(CCC2CC(CC)=NO2)OC2(CCCC(COC(=O)NCCC(C)C)O2)C1 (stereo not given in full) | -0.436 | -0.235 | -0.0692 | 0.354 | 0.165 | 0.418 | 0.86 | 0.309 (inactive) | -0.0729 | -0.218 | 1.19 | -0.764 (inactive) | 0.595 (inactive) | 0.344 (inactive) | 1.44 | 1.11 (inactive) | -0.147 | 0.322 | -0.0258 | -0.0721
10 | C=CC[C@@H]1C=C[C@H](ON=C(C)CCN2CCc3nc(-c4ccccc4)c(-c4ccccc4)cc3C2)[C@@H](CO)O1 | -0.374 | 1.11 | -0.2 | 0.34 | 0.65 | 0.464 | 0.942 | 1.23 (inactive) | 0.197 | 0.0393 | 1.55 | -0.67 (inactive) | -4.53 (inactive) | -3.82 (inactive) | 1.53 | 1.42 (inactive) | -0.152 | 0.631 | 0.858 | -0.0332
